# Measurements published in article PMC10943123.
# Tests used:
# [1] = biological target: Nuclear cap-binding protein subunit 1 (UniProt Q09161); assay: cross-linking mass spectrometry
# [2] = biological target: Cell division cycle 5-like protein (UniProt Q99459); assay: cross-link between two proteins; cross-linking mass spectrometry
# [3] = biological target: Pre-mRNA-processing-splicing factor 8 (UniProt Q6P2Q9); assay: as above
# [4] = biological target: Small nuclear ribonucleoprotein-associated proteins B and B' (UniProt P14678); assay: as above
# [5] = biological target: Splicing factor 3A subunit 2 (UniProt Q15428); assay: as above
# [6] = biological target: U6 snRNA-associated Sm-like protein LSm4 (UniProt Q9Y4Z0); assay: as above
# [7] = biological target: U6 snRNA-associated Sm-like protein LSm6 (UniProt P62312); assay: as above
# [8] = biological target: WD repeat-containing protein 70 (UniProt Q9NW82); assay: as above
# [9] = biological target: WW domain-binding protein 4 (UniProt O75554); assay: as above
# [10] = biological target: Zinc finger CCCH domain-containing protein 18 (UniProt Q86VM9); assay: as above
# [11] = biological target: Cell division cycle 5-like protein (UniProt Q99459); assay: cross-link between two proteins; cross-linking mass spectrometry; other
# Cell division cycle 5-like protein, sequence (Q99459 whole entry): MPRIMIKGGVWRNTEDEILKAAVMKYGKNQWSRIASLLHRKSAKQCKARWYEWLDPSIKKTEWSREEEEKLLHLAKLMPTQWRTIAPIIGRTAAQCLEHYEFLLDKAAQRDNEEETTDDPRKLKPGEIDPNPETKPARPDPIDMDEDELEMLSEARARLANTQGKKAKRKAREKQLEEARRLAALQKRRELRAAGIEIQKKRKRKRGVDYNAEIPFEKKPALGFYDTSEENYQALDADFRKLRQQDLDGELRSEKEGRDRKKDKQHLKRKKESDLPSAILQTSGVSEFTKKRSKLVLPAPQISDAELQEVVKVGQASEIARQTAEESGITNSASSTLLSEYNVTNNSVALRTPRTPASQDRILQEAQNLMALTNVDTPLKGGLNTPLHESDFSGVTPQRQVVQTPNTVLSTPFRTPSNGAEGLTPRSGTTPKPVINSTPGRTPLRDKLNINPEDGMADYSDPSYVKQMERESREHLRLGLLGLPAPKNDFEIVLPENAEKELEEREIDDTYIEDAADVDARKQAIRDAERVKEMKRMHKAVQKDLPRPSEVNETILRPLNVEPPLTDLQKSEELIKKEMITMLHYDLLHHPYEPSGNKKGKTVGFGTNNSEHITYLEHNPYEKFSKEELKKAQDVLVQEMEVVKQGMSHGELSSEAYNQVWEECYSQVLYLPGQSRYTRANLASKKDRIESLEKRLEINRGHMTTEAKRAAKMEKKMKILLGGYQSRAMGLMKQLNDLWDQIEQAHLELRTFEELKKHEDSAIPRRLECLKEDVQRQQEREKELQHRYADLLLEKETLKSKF
# Nuclear cap-binding protein subunit 1, sequence (Q09161 whole entry): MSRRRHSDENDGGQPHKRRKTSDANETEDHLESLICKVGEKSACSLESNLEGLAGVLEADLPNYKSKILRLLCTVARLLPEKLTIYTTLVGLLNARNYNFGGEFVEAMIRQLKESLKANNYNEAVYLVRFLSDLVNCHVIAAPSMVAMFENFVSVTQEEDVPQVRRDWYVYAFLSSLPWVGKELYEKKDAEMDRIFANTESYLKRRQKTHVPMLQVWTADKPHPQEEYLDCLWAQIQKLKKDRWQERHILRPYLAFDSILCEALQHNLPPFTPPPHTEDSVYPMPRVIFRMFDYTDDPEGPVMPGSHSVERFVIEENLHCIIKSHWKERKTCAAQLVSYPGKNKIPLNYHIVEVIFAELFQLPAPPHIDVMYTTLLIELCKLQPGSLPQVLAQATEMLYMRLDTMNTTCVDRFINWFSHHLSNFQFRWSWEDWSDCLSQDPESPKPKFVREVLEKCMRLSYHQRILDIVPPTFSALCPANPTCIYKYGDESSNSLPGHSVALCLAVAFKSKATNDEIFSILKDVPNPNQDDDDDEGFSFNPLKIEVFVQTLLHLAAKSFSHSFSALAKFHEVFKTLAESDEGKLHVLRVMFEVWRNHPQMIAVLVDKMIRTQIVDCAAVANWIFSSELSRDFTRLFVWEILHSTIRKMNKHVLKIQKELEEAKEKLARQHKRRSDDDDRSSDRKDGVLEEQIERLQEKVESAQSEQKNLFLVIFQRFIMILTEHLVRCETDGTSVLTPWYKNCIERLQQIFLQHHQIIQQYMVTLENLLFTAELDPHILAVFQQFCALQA
# Splicing factor 3A subunit 2, sequence (Q15428 whole entry): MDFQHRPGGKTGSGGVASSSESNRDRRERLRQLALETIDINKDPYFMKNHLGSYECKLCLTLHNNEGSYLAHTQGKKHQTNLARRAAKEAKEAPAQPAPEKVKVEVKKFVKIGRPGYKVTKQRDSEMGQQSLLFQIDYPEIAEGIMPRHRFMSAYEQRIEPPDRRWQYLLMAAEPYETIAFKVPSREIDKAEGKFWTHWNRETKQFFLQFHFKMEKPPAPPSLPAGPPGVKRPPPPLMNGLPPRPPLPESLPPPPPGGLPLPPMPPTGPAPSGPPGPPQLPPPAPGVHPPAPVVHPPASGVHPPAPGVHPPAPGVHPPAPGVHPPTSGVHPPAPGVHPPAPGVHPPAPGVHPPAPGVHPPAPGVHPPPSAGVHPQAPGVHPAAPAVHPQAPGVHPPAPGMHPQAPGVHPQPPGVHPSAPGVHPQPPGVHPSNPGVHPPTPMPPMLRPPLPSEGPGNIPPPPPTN
# Zinc finger CCCH domain-containing protein 18, sequence (Q86VM9 whole entry, the tested form may be a part): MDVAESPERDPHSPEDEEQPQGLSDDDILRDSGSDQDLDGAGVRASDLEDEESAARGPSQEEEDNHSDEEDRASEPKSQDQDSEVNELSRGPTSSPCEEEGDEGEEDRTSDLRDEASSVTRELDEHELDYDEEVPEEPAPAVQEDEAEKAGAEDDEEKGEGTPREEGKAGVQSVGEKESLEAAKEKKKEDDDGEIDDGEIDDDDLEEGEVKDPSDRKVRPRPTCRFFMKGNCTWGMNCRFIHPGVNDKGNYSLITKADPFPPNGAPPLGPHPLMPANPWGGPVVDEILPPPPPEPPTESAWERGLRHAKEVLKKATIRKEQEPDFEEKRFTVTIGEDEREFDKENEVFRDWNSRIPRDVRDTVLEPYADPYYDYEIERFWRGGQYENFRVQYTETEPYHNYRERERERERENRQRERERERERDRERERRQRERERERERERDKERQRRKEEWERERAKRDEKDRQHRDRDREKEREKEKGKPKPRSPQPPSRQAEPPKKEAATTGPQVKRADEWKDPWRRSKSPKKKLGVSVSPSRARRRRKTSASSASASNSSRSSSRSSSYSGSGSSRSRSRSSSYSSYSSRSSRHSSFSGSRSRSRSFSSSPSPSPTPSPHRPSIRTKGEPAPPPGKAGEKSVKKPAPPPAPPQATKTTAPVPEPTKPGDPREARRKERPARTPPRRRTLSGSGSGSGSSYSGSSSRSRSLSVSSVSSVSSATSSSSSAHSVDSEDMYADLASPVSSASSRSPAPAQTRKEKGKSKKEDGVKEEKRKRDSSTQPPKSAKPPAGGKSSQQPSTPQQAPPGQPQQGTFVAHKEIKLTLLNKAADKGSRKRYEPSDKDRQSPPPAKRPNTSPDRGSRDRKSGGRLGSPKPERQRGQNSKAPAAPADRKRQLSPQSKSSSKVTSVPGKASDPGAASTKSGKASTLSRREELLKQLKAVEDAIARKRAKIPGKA
# U6 snRNA-associated Sm-like protein LSm6, sequence (P62312 whole entry): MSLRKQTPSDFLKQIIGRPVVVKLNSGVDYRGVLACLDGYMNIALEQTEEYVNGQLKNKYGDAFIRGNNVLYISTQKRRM
# WD repeat-containing protein 70, sequence (Q9NW82 whole entry, the tested form may be a part): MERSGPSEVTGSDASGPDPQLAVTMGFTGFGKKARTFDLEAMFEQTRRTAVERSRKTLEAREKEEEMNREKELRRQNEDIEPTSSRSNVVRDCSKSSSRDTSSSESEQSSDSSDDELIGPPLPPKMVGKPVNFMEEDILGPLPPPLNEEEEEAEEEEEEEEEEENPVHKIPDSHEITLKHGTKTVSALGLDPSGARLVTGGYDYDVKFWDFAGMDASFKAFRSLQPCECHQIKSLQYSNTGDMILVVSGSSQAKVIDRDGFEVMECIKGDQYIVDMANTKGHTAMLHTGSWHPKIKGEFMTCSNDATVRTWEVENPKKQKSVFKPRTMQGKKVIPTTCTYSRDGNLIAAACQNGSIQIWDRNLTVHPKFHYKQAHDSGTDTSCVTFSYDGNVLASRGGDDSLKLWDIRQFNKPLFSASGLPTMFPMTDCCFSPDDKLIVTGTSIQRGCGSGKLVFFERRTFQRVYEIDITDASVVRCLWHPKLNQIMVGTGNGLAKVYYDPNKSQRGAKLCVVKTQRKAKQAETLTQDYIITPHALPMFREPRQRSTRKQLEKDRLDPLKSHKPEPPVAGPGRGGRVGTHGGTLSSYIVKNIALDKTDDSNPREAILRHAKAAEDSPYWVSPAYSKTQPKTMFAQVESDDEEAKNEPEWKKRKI
# Peptidyl-prolyl cis-trans isomerase H, O43447, sequence (O43447 whole entry): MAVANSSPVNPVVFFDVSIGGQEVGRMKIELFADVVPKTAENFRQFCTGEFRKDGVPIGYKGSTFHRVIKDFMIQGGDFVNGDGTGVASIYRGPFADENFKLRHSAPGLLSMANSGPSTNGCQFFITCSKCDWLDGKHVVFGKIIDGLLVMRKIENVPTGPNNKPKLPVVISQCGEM
# WW domain-binding protein 4, sequence (O75554 whole entry, the tested form may be a part): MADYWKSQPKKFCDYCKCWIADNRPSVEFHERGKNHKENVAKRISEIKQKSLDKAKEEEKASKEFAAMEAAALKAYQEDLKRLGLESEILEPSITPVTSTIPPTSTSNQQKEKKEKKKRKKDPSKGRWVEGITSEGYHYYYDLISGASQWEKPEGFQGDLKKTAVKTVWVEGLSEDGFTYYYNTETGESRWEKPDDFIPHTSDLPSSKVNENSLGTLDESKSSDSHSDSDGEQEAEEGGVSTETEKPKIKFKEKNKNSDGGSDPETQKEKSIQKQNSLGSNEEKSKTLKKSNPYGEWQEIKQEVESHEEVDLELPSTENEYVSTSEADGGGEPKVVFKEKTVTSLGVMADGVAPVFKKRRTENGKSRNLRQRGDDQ
# U6 snRNA-associated Sm-like protein LSm4, sequence (Q9Y4Z0 whole entry): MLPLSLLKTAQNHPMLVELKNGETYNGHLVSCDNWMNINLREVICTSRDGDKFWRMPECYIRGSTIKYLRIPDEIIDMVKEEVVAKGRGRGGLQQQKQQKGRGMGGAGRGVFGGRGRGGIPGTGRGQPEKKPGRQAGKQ
substance,measurement,setting,value
"Nuclear cap-binding protein subunit 2, P52298",listed as a hit,[1],yes
"U5 small nuclear ribonucleoprotein 40 kDa protein, Q96DI7",listed as a hit,[2],yes
"Thioredoxin-like protein 4A, P83876",listed as a hit,[3],yes
"U2 small nuclear ribonucleoprotein B'', P08579",listed as a hit,[4],yes
"Splicing factor 3B subunit 4, Q15427",listed as a hit,[5],yes
"U6 snRNA-associated Sm-like protein LSm7, Q9UK45",listed as a hit,[6],yes
"U4/U6 small nuclear ribonucleoprotein Prp3, O43395",listed as a hit,[7],yes
"Pre-mRNA-processing factor 17, O60508",listed as a hit,[8],yes
"Peptidyl-prolyl cis-trans isomerase H, O43447",listed as a hit,[9],yes
"Nuclear cap-binding protein subunit 1, Q09161",listed as a hit,[10],yes
"U5 small nuclear ribonucleoprotein 200 kDa helicase, O75643",listed as a hit,[11],yes
